According to PubChem BioAssay AID602333 (Sanford-Burnham Center for Chemical Genomics, 2012):
Among all 1,900 compounds or so, about 240 (13%) were called active. These entries were drawn from the full list. A number with no mark means an inactive call.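 Rule for the calls: active = mean inhibition at least 40% at 20 µM, or signal 3 deviations below plate average, so some actives read negative; inactive = the rest.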

The compounds below were run against Prothrombin (Bos taurus) (UniProt P00735) (assay: bovine thrombin protease inhibition, confirmation, counter-screen for Rpn11 inhibitor project, biochemical, fluorescence polarization, single concentration (AID 602333;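 note: plate controls were thrombin with DMSO for no effect and buffer wells lacking thrombin for full effect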)). Details: bovine thrombin cleavage of Ub4-pepOG, at 20 µM, active compounds read high.
Sequence of Prothrombin (Bos taurus) (P00735 whole entry, looked up): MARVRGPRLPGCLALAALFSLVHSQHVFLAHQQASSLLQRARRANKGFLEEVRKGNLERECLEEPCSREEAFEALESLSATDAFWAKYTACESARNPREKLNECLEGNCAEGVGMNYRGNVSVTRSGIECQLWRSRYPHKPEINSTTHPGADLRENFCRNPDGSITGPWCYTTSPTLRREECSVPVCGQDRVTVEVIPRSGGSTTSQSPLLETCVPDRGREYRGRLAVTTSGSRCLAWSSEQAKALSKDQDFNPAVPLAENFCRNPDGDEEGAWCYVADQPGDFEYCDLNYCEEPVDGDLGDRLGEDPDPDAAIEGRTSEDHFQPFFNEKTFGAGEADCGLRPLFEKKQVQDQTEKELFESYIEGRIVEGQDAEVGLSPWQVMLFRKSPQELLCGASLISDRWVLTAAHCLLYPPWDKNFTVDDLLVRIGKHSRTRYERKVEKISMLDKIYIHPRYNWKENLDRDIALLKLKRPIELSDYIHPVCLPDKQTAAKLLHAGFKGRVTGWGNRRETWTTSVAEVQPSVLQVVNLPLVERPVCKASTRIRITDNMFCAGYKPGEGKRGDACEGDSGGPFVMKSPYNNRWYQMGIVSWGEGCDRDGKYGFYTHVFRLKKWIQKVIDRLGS

| Structure (SMILES) | inhibition |
| --- | --- |
| C/C(=N/Nc1nc(-c2ccccc2)c(CC(=O)O)s1)c1ccccc1 | 11.8% |
| CCC/C=C(\CCC)C(NC(=O)Cc1ccccc1)c1ccc(C(=O)OC)cc1 (centres undefined) | -11.1% |
| CCC(C)Cn1c(O)cc2nn(-c3nc4ccccc4s3)c(=O)c-2c1C (centres undefined) | 3.33% |
| Cc1nc2ccccc2nc(=O)c1NNc1ccc([N+](=O)[O-])cc1 | 28.5% |
| Cc1c(NC(=O)CSc2cccc3cccnc23)c(=O)n(-c2ccccc2)n1C | -11.3% |
| CCc1ccc(-c2cc(C(=O)NCc3ccco3)c3ccccc3n2)s1 | 33.8% |
| CCN1CCCC1CNC(=O)c1cc2c(=O)n(C)c3ccccc3c2n1C (centres undefined) | -4.94% |
| O=C(CCS(=O)(=O)c1cccc2nonc12)NCCc1ccccc1Cl | -6.4% |
| Cc1cc(/C=C2/SC(=O)N(CC(=O)N3CCCC3)C2=O)ccc1N1CCOCC1 | 23.9% |
| Oc1ccc(/C=N/Nc2nc(-c3ccccc3F)nc3ccccc23)c(O)c1 | 5.18% |
| C=CC1=C(C(=O)O)N2C(=O)[C@@H](NC(=O)/C(=N/OCC(=O)O)c3csc(N)n3)[C@H]2SC1 | -49.6% |
| CC(=O)/C(=N\Nc1ccc(Cl)cc1Cl)Sc1cccc2cccnc12 | 1.24% |
| CC(C)(C)NC(=O)CSC(=Nc1ccccc1F)NC#N | 4.77% |
| COc1cc(/C=C2/SC(=S)N(Cc3ccccc3)C2=O)cc(OC)c1O | 30.8% |
| Cc1ccc(NC(=O)c2c(NC(=O)CCC(=O)O)sc3c2CCCCC3)cc1 | -10.8% |
| CC(C)Oc1ccc(/C=C(\NC(=O)/C=C/c2ccco2)C(=O)NCCc2nc3ccccc3[nH]2)cc1 | 21% |
| O=C(OCc1cc2ccccc2[nH]c1=O)c1cccnc1 | -12.2% |
| COc1ccc2[nH]c(=O)c(-c3noc(-c4ccc(F)cc4)n3)cc2c1 | 2.93% |
| Cc1cccc(OCc2nnc(SCc3nc4cc(C(F)(F)F)ccc4c(=O)[nH]3)o2)c1 | 42.8% (active) |
| CCN1CCN(c2cc3nc(C)n(Cc4ccccc4)c(=O)c3cc2NC(=O)c2ccccc2F)CC1 | -5.14% |
| NC(N)=N/N=C/c1ccc(OCc2ccc(Cl)cc2Cl)cc1 | -36.6% |
| CCOc1ccc(-n2c(O)c(/C=N/Nc3nnc(C)c(=O)[nH]3)c3ccccc3c2=O)cc1 | -1.67% |
| CSC1=N/C(=C\C=C\c2cccs2)C(=O)S1 | 3.5% |
| N#Cc1ccc(C(=O)Nc2cccc3cccnc23)c(F)c1 | -28.1% |
| Oc1c(CN2CCCC2)cc(COCc2ccccc2)c2cccnc12 | -28.1% |
| Cc1nc2ccccc2n1C(=O)N1CCOCC1 | -8.33% |
| CS(=O)(=O)c1ccc2c(c1)SC1=NC(=O)/C(=C/c3ccco3)C(=N)N12 | 26% |

| Structure (SMILES) | inhibition |
| --- | --- |
| CCOc1ccc(-n2c(O)c(/C=N/c3ccnn3Cc3ccncc3)c3ccccc3c2=O)cc1 | 82.5% (active) |
| Cc1c(N=Nc2ccc(N(C)C)cc2)c(=O)n(-c2ccccc2)n1C | 37.7% |
| CC(C)Cn1c(CCC(=O)O)ccc1-c1cccs1 | -22.2% |
| O=C(CSc1cccc2cccnc12)N/N=C/c1cccnc1 | -13.1% |
| CN(C)CCOC1c2ccccc2-c2ccccc21 | -14% |
| CCOc1cc(/C=C2\SC(N3CCCCC3)=NC2=O)ccc1O | 21% |
| COc1ccc(CC(=O)Nc2ccc(-c3nnc(-c4ccc(C)cc4)o3)cc2)cc1 | -14.6% |
| CC(=O)c1sc(N/N=C/c2ccc(C(C)C)cc2)nc1C | -6.77% |
| COc1cccc(NC(=O)C(C)Oc2ccccc2)c1 (centres undefined) | -2.75% |
| O=C(COc1cccc(F)c1)Oc1ccc(C(=O)c2ccccc2)cc1 | -6.51% |
| COC1=C/C(=C/c2c(N)n3nc(CC(=O)N4CCOCC4)sc3nc2=O)C=CC1=O | 36% |
| CCOc1cc(/C=C2\SC(N3CCCC(C)C3)=NC2=O)ccc1O (centres undefined) | 10% |
| COc1ccc(NC(=O)Cn2c(-c3ccc(OC)cc3)cn(-c3ccc(C)cc3)c2=O)cc1 | 29.3% |
| COC(=O)c1ccc(OCC(=O)NC(C)(C)C)cc1 | -4.55% |
| Cc1ccc(Nc2nc(Cl)c(C=O)s2)cc1 | 47% (active) |
| O=C(Nc1ccc(-c2nnc(-c3ccccc3)o2)cc1)c1ccc(Br)o1 | -5.94% |
| Cc1cc(OCC(=O)Nc2nccs2)c2c(C)c(C)c(=O)oc2c1 | -9.45% |
| COc1cccc(-c2nn(-c3ccccc3)cc2/C=C(\C#N)C(=O)NCCCn2ccnc2)c1 | 3.86% |
| Cc1ccc(-c2nnc(-c3ccc(NC(=O)c4cccs4)cc3)o2)cc1 | -6.56% |
| COc1ccc(Cl)cc1NC(=O)CCS(=O)(=O)c1ccc(Br)cc1 | -12.6% |
| COc1ccc(CNC(=O)c2nnn(CC(=O)Nc3cc(C)cc(C)c3)c2N)cc1 | -6.95% |
| C=CC[n+]1c(-c2ccc(C)cc2)csc1NNC(=O)Nc1ccccc1 | 4.61% |
| Cc1sc2nc(COC(=O)C(NC(=O)c3ccc(Cl)cc3Cl)C(C)C)[nH]c(=O)c2c1C (centres undefined) | 13.5% |
| CCCCCCSc1ccc([C@@H]2[C@H]3C(=O)N(CC)C(=O)[C@H]3[C@]3(C(=O)OC)CCCCN23)cc1 | 60.5% (active) |
| CCOC(=O)N1CCC(NC(=O)C(NS(=O)(=O)c2ccc3c(c2)CCN3C(=O)CC)C(C)C)CC1 (centres undefined) | 1.81% |
| Cc1cc(/C=N/Nc2ccc([N+](=O)[O-])cn2)c(C)n1-c1cccc(C(=O)O)c1 | -0.18% |
| Cc1ccc(N=Cc2c(O)cc(C)oc2=O)c(C)c1 | 8.99% |
